PubChem BioAssay AID2107 (National Center for Advancing Translational Sciences (NCATS), 2009)
Among all 240,000 compounds or so, about 20 (0.008%) were called active. Inconclusive results (about 1%) are left out. Calls come from the whole dose curve; as a rule, active = well fitted inhibition curve with a large enough effect; inconclusive = small, poorly fitted or top-dose-only effect, or effect the other way; inactive = flat fitted curve, though single readings scatter. A selection follows.

Target: Alpha-galactosidase A (Homo sapiens) (UniProt P06280)
Sequence (P06280 32-429 limits assumed): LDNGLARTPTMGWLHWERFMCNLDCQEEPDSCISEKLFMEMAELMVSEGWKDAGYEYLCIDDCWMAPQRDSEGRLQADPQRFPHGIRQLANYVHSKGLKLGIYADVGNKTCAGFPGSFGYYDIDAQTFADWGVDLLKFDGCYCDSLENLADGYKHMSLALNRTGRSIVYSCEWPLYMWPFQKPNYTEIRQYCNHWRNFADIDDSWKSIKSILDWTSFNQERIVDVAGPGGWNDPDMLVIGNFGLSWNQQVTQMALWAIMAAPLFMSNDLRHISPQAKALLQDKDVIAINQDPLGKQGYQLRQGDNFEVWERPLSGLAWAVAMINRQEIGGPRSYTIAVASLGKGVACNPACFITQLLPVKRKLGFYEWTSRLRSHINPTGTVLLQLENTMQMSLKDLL
Assay: qHTS Assay for Inhibitors and Activators of Human alpha-Galactosidase From Spleen Homogenate;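 note: 0% = enzyme with vehicle and -100% = no enzyme basal signal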
Settings: 4MU-alpha-Gal fluorescence, 40 min; series mostly up to 80 µM; activity change, negative = inhibition: at the top concentration
Text: NIH Chemical Genomics Center [NCGC] NIH Molecular Libraries Probe Production Centers Network [MLPCN] MLPCN Grant: R03 MH084842-01 Assay Submitter (PI): Wei Zheng NCGC Assay Overview: Alpha-galactosidase is a homodimeric glycoprotein that hydrolyzes the terminal alpha-galactosyl moieties from glycolipids and glycoproteins. Deficiency of this enzyme results in Fabry Disease with progressive accumulation of globotriaosylceramide and other glycosphingolipids in vascular endothelial cells that causes renal failure, myocardial infarction and stroke, and premature death in patients. It has been reported that the improper folding and trafficking of alpha-galactosidase resulting from genetic mutations may account for a significant number of Fabry patients. […] We optimized this alpha-galactosidase assay in 1536-well plate format for identification of novel small molecule inhibitors or activators with structures other than the sugar analogs in order to develop new pharmacological chaperones. In particular, this assay is directed towards discovering compounds active in more natural setting, tissue homogenate, that may have been missed by screens of the purified enzyme under more stringent conditions.
NCGC Assay Protocol Summary: This is a fluorogenic enzyme assay with 4-methylumbelliferyl-alpha-D-galactopyranoside as the substrate and human spleen homogenate containing alpha-galactosidase as the enzyme preparation. Upon hydrolysis of this fluorogenic substrate, the resulting product, 4-methylumbelliferone (which excites at 365 nm and emits at 440 nm) can be detected by a fluorescence plate reader. Data were normalized to the controls for basal activity (without enzyme) and 100% activity (with enzyme). The AC50 values were determined from concentration-response data modeled with the standard Hill equation. Assay buffer: 50 mM citric acid (titrated with potassium phosphate to pH 5.0), 0.01% Tween-20 (pH 5.0 is an optimal condition for this enzyme assay) 1536-well assay protocol for the alpha-galactosidase from human spleen homogenate: (1) Add 2 ul/well spleen homogenate (1 ug) (2) Add 23 nL compounds in DMSO solution. The final titration was 0.5 nM to 58 uM. (3) Add 2 ul of substrate (1 mM final) (4) Incubate at 37C for 40 min (5) Add 2 ul stop solution (1M NaOH and 1M Glycine mixture, pH 10) (6) Detect the assay plate in a ViewLux plate reader (PerkinElmer) with Ex=365 nm and Em=440nm. Keywords: Alpha-galactosidase, Fabry Disease, pharmacological chaperone, chaperone therapy, high throughput screening, alpha- galactosidase inhibitor, MLSMR, MLSCN, NIH Roadmap, qHTS and NCGC

Activity change, negative = inhibition, inactive:
COC(=O)Cc1csc(/N=C/c2c(O)n(-c3cccc(C(F)(F)F)c3)c(=O)c3ccccc23)n1 3.19%
C/C(CCN1CCCCc2nc(C)c(C)cc21)=N\O[C@@H](C)c1cn([C@@H]2COC[C@@H]2O)nn1 2.02% [at 17.5 µM]
Cc1nc(C(=O)NCc2ccccc2)sc1C1(C)CC(c2cccnc2)=NO1 (stereo not given) 10.3%
CCOC(=O)c1cc(C)nc(S(C)(=O)=O)c1C#N 7.86%
Cc1cc2oc(=O)cc(-c3ccccc3)c2c(C)c1/C=C/c1ccc(F)cc1 10.4% [at 119 µM]
CCOc1ccc(NC(=O)COc2ccc(C(=O)NC3CCCc4ccccc43)cc2OC)cc1 (stereo not given) 8.14%
O=C(COC(=O)c1ccc(Cl)nc1)NCc1ccc2c(c1)OCO2 1.1%
COc1cc(OC)c2c(C)cc(=O)oc2c1C(CCN1CCCCC1)c1ccc(N(C)C)cc1 (stereo not given) -6.87%
COCCCNC(=S)NCCNc1nc2cc(C)c(C)cc2cc1C#N 10.9%
O=C(O)c1ccc(/C=C2/SC(=S)N(c3cccc(C(F)(F)F)c3)C2=O)cc1 5.07%
CCO[C@@H]1OC(C(=O)NCc2nc3ccccc3[nH]2)=C[C@H](C2CCCCC2)[C@H]1CCCO 2.53%
C=CCCN(C(Cc1ccccc1)C(=O)OC)S(=O)(=O)c1cc(Br)ccc1Br (stereo not given) 0.915%
COc1ccc(CN2CCC(=O)c3ccccc3S2(=O)=O)cc1 -16.2%
CCOC(=O)C1=C(C)NC2=C(C(=O)CC(C)(C)C2)C1c1ccsc1 (stereo not given) 12.5%
O=C(NCC1CC1)C1(C(F)(F)F)C/C(=C\CCO)CCCO1 (stereo not given) 6.89%
Cc1scc(C(=O)NNC(=S)NCC(C)C)c1C 1.16%
CCCN1CCC(=O)N(C(CSc2ccc(C)cc2)Cc2ccccc2)CC1 (stereo not given) -1.75%
Cc1cc(C(=O)OCC(=O)N2c3ccccc3NC(=O)C2(C)C)c(C)n1-c1ccccc1 13.9%
O=C1/C(=C\c2ccccc2Cl)SC(=S)N1CCC(=O)N1CCCc2ccccc21 0.217%
COc1cccc(N(C(=O)c2ccn[nH]2)C2(C(=O)Nc3c(C)cccc3C)CCCCC2)c1 1.18%
OCC1(Cc2ccccc2C(F)(F)F)CCN(Cc2cccc3cnccc23)CC1 20.6%
C=C1/C(=C\C=C2\CCCC3(C)C2CCC3C(C)/C=C/C(O)C2CC2)CC(O)CC1O (stereo not given) -8.26%
Cc1noc(C)c1-c1ccc2ncnc(NCc3ccc4[nH]ccc4c3)c2c1 6.61%
CC(=O)OCC(NC(=O)C(Cc1ccccc1)NC(=O)OC(C)(C)C)C1OC(n2ccc(=O)[nH]c2=O)C(OC(C)=O)C1OC(C)=O (stereo not given) 10.3%
COc1ccc(C2CC(O)(c3ccccc3)Oc3cc(C)cc(C)c32)cc1 (stereo not given) 4.13%
Cn1c(N)c(C(=O)COC(=O)/C=C/c2ccc(OC(F)F)cc2)c(=O)n(C)c1=O 5.56%
COc1ccc(Br)cc1C1C2C=CCC(C)C2C(=O)N1Cc1ccccc1 (stereo not given) -6.92%
N#CC1=C(N)Oc2c(ccc3cccnc23)C1c1ccncc1 (stereo not given) 0.687%
COC(=O)C1(C(C)=O)CC2=CC[C@H]3C(=O)N(c4ccccc4)C(=O)[C@H]3[C@@H]2Cc2ccccc2[C@@H]1C[N+](=O)[O-] (stereo not given in full)
N#Cc1ccc(OCc2nnc(-c3ccc([N+](=O)[O-])cc3)o2)cc1 3.78%
CCOCCOC(=O)C(C)Oc1ccc(Oc2ncc(C(F)(F)F)cc2Cl)cc1 (stereo not given) -8.18%
CSc1ccccc1N1CCN(CCCCCC(=O)NC2CCCc3ccccc32)CC1 (stereo not given) -14.7%
Cc1cc(N(C)C)nc(Cl)n1 8.47%
Cc1cccc(NC(=S)NCCc2ccc(F)cc2)c1C -0.123%
CCn1c(SCC(=O)N/N=C/c2ccncc2)nc2ccccc21 -14.1%
Cc1ccc(Br)cc1 2.06%
COc1ccc(C(=O)C2CCCN(C(=O)c3cnsn3)C2)c(C)c1 (stereo not given) 1.71%
CC(C)(C)c1ccc(OC2=CS(=O)(=O)c3ccccc32)cc1 -0.164%
CCn1cc(C(=O)NCCCN2CCCCCC2)c(=O)c2cc(S(=O)(=O)N3CCc4ccccc4C3)ccc21 -3.78%
Cc1ccc(C)c(NS(=O)(=O)c2cc(Br)cnc2N)c1 -1.02%
CCN(CC)/[N+]([O-])=N/Oc1cc(O/[N+]([O-])=N/N2CCCC2CO)c([N+](=O)[O-])cc1[N+](=O)[O-] (stereo not given) 11.4%
CCn1c(NC(=O)c2nn(C)cc2Br)nc2ccccc21 -7.01%
O=C(/C=C/Sc1ncn[nH]1)c1ccc(Cl)cc1 -1.35%
Cc1cc(C)nc(SC(C)C(=O)N/N=C/c2cccs2)n1 (stereo not given) 7.98%
CCN(CC)CCN1C(=O)C(=O)/C(=C(/O)c2cnn(-c3ccccc3)c2C)C1c1cccs1 (stereo not given) 0.107%
Cc1cc(F)ccc1S(=O)(=O)N1CCCOC1CNC(=O)C(=O)NCCC1=CCCCC1 (stereo not given) 18%
CN(Cc1nc2ccc(F)cc2[nH]1)Cc1nc(CC2CC2)no1 2.19%
COc1ccc(C(CCN2CCOCC2)c2c(OC)cc(OC)c3c2OC(=O)CC3c2ccc(OC)cc2)cc1 (stereo not given) 6.75%
O=C1C2C(c3ccccc3)CC=CC2C(c2ccoc2)N1Cc1ccccc1 (stereo not given) -1.63%
O=C1C[C@@H](c2ccc3ccccc3c2)N1S(=O)(=O)c1ccccc1[N+](=O)[O-] -5.49%
Cc1onc(-c2c(Cl)cccc2Cl)c1C(=O)NNC(=O)c1c(-c2c(Cl)cccc2Cl)noc1C 11.8%
COc1ccc(C(=O)C[n+]2ccc(N)c(C)c2C)cc1 7.42%
CCN(C(=O)COC(=O)c1cc(NS(=O)(=O)c2ccc(Cl)c([N+](=O)[O-])c2)ccc1O)C1CCCCC1 4.45%
Cc1ccc(-c2nn(-c3ccccc3)cc2C(=O)Nc2cccc(S(=O)(=O)N3CCOCC3)c2)cc1 -6.48%
CCc1nc(C)cn1S(=O)(=O)c1cc([N+](=O)[O-])ccc1Cl 4.61%
COc1ccc(CN2CCC(c3nc4ccc(Cl)cc4[nH]3)CC2)cc1 -6.3%
O=C(COc1ccc(NC(=O)c2ccccc2[N+](=O)[O-])cc1)c1ccc(F)cc1 14.4%
C=C1CCN(C(CC(C)C)C(=O)N2CCOCC2)S(=O)(=O)c2ccccc21 (stereo not given) -5.35%
CC(C)C[C@@H](N)c1nnc(SCC(=O)c2ccc(Cl)cc2)o1 -1.52%
Fc1ccc(Cl)cc1-c1nc(Nc2ccncc2)c2nccnc2n1 -9.09%
Cc1scc(C(=O)NNC(=S)NCc2ccccc2)c1C 7.41%
Cc1cccc(-[n+]2c(-c3cccc(Br)c3)[nH]c3nc4ccccc4nc32)c1 -2.45%
O=[N+]([O-])c1ccccc1S(=O)(=O)Nc1cccc2cccnc12 7.38%
C=C1CCN(Cc2ccc(OC)cc2)S(=O)(=O)c2ccccc21 4.53%
COc1cc(OC)c2c(c1C(CCN1CCCCC1)c1ccc(N(C)C)cc1)OC(=O)CC2c1ccc(N(C)C)cc1 (stereo not given) 3.68%
CCN(CC)S(=O)(=O)c1ccc(N(C)Cc2ccc(C(F)(F)F)cc2)nc1 -3.22%
CCOc1ccc(NC(=O)CN(C)CC(=O)Nc2cccc(Cl)c2C)cc1OCC 5.04%
Cc1cccc(NC(=S)Nc2ccc3cn[nH]c3c2)c1 8.94%
O=C(CCl)N(Cc1cccc([N+](=O)[O-])c1)c1cccc(Cl)c1 -10.7%
CCCCc1nn(-c2ccccc2C(F)(F)F)c(=O)n1Cc1ccc(-c2ccccc2S(=O)(=O)NC(=O)c2sccc2C)cc1 0.0031%
CCCCC/C=C/C=C/C=O 1.62%
CC(Sc1nnc2c(n1)C1CCC2(C)C1(C)C)C(=O)Nc1ccccc1 (stereo not given) -0.44%
CO[C@@]12[C@@H](COC(N)=O)C3=C(C(=O)C(C)=C(N)C3=O)N1C[C@@H]1N[C@@H]12 -0.93%
O=C1CN(Cc2ccccc2)S(=O)(=O)c2ccccc21 -1.61%
CCOC(=O)Cn1c(=O)sc2cccc(Cl)c21 2.84%
Cc1nc2c(C(=O)NCc3cccs3)cnn2c(C)c1Cc1ccc(F)cc1 5.51%
Cc1ccc(OCC(=O)Nc2ccccc2Sc2ccc(Cl)cc2)c([N+](=O)[O-])n1 1.16%
Cc1cc2oc(=O)cc(-c3ccccc3)c2c(C)c1-c1ccc(OC(F)(F)F)cc1 0.0674%
H-EHIPA-OH -2.79%
O=C(NC1CCN(Cc2ccccc2)CC1)c1ccc(Oc2cc(Cl)cc(Cl)c2)o1 -9.68%
Cc1ccc(CNC(=O)C2(C(F)(F)F)C/C(=C\Cc3ccccc3)CCCO2)o1 (stereo not given) -9.28%
CCCC[C@@H]1C[C@H]1C(NC(=O)c1ccco1)c1ccc(C(=O)OC)cc1 (stereo not given in full) 5.32%
CCCN1CCC(=O)N(C(CSc2ccc(OC)cc2)Cc2ccccc2)CC1 (stereo not given) -1.67%
COc1ccc(C2/C=C\CN(C(=O)c3ccc(C)cc3)C(Cc3ccccc3)C(=O)N2Cc2ccc(F)cc2)cc1 (stereo not given) 6.34%
c1ccc2c(Nc3ccncc3)nc(-c3ccc4c(c3)OCO4)nc2c1 1.22%
COc1ccc(-c2ccc(OC)c(C3C4C=CCC(C)C4C(=O)N3Cc3ccccc3)c2)cc1C (stereo not given) -4.44%
S=C(NCCc1ccccc1)NCc1ccccc1Cl 6.06%
C=CCN(C(=O)c1cc(C)cc(C)c1)C1(C(=O)Nc2ccccc2)CCN(C(C)C)CC1 -2.75%
CCCCCOc1ccc(/C=C/C(=O)NCCc2nc3ccccc3[nH]2)cc1OC -6.34%
O=C(O)C1CC=CC2CCN(C3CCCCC3)C(=O)C21 (stereo not given) 5.49%
CCOc1cc(-c2conc2N)cc(OCC)c1OCC 6.98%
CC1(OC(=O)c2ccc(Cl)nc2)C(=O)Cc2cc(-c3ccsc3)ncc2C1=O (stereo not given) 4.14% [at 17.5 µM]
O=C(O)CCc1nc2cc(Cl)ccc2n(Cc2ccccc2)c1=O 4.55%
Cc1ccc(S(=O)(=O)c2nc(NCCCn3ccnc3)sc2Cl)cc1 4.6%
COc1cccc2sc(N(CCCN(C)C)C(=O)C(c3ccccc3)c3ccccc3)nc12 -1.08%
CC(=O)OCCC(C)C 2.51%
CN(C)CCOCCOc1ccc(Cl)c2ccccc12 -6.15%
COC(=O)CCc1ccccc1S(=O)(=O)N(CCC(=O)OC)Cc1ccccc1 3.22%
CC(C)C(NS(=O)(=O)c1ccc(-c2ccc(Br)cc2)cc1)C(=O)O (stereo not given) -1.46%
CCn1c2ccccc2c2cc(NC(=O)Nc3ccc([N+](=O)[O-])cc3C)ccc21 0.688%
